Sampled rows, rich in hits. Any-hit rate of the full collection: about 2.6%.
Jurkat NFkB inh: lowers PMA/ionomycin-induced NF-kB signal in Jurkat cells; inhibition, % at 4 µM; PMA/ionomycin-induced NF-kB luciferase reporter, luminescence; AID 435003; actives 0.53% (n = 330,000); in the data active = inhibition above about 50%
Gli-Sufu block: antagonists of Gli-Sufu signaling; Sufu-KO-LIGHT fibroblasts, Gli luciferase reporter luminescence; inhibition, % at 5 µM; actives 0.74% (n = 340,000);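 active = inhibition above about 55%, limit read from the data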
NR2F2 inh: NR2F2 (human) inhibition, primary screen; P24468; HEK293T NGFI-A luciferase reporter, luminescence; inhibition, % at 8.6 µM; actives 0.7% (n = 370,000);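 active = inhibition above a per-plate cutoff, mean inhibition of test wells between control levels plus 3 SD, cut at about 38% in these data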;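 note: cells cotransfected with COUP-TFII expression vector driving the NGFI-A reporter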
Target sequence (P24468 whole entry, looked up): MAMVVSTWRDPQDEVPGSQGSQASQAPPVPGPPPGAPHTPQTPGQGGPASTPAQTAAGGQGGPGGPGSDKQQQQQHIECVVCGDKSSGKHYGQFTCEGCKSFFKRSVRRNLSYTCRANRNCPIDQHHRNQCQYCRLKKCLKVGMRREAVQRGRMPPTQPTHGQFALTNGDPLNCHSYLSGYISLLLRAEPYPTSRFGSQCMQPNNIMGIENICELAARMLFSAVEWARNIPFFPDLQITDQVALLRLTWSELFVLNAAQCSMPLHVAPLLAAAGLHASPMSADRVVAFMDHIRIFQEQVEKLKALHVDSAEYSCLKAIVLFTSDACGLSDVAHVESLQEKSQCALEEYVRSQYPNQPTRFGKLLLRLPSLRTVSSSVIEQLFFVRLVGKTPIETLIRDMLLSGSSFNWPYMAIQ
H9c2 protect: protects H9c2 cardiomyocytes from peroxide injury. actives 0.63% (n = 360,000). H2O2 injury protection, ATPLite, 2 h. protection from H2O2 cell death, % at 20 µM;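 active = compounds giving at least 50% protection of heart cells from peroxide-induced death in the single-dose screen, raw or plate-pattern-corrected value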
TAG inh: triacylglycerol accumulation inhibition. H9c2 cells, Nile Red lipid (TAG) fluorescence; cells loaded with 200 µM oleic acid. inhibition, % at 12.5 µM. actives 0.66% (n = 230,000);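 active = pattern-corrected inhibition of lipid staining of at least 50% with the nuclear-stain viability signal not falling by more than 50%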
697 NFkB inh: lowers PMA/ionomycin-induced NF-kB signal in 697 B cells. 697 B-cell NF-kB luciferase reporter, 16 h. inhibition, % at 4 µM. actives 0.33% (n = 330,000). AID 435022; in the data active = inhibition above about 35%
Gli antag conf: confirmation of Gli-SUFU pathway antagonists; shares compounds with Gli-Sufu block; Sufu-KO-LIGHT cells, Gli luciferase reporter, luminescence; actives 40% (n = 2,500); inhibition, % at 5 µM; AID 602428;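 active = mean inhibition at 5 µM reaching about 45%, limit read from the data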
SufuKO cytotox: cytotoxicity counter-screen for Gli-SUFU antagonists; actives 32% (n = 2,500); shares compounds with Gli-Sufu block; Sufu-KO-LIGHT cells cytotoxicity, ATP luminescence; cytotoxicity, % at 5 µM;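 active = mean cytotoxicity at 5 µM above about 25%, limit read from the data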;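 note: cells exposed to compound overnight for roughly 16 to 18 hours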
Wnt3a counter: counter-screen for Gli-SUFU antagonists: Wnt3a reporter inhibition; actives 20% (n = 2,500); AID 651995; inhibition, % at 6.25 µM; Wnt-LIGHT cells, Wnt3a-driven luciferase reporter, luminescence; shares compounds with Gli-Sufu block;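 active = mean inhibition above about 25%, limit read from the data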
Large screens that a line does not name were inactive (follow-up assays come after a bar, where shown).

CCN(CC)c1ccc(/C=N/NC(=O)c2c(Cl)cnn2C)c(O)c1	Gli-Sufu block 87 (no result: TAG inh) | Gli antag conf 68 | SufuKO cytotox 33 | Wnt3a counter 59
Cc1cc2c(cc(C(=O)OCC(=O)NCc3cccs3)n2C(C)C)o1	none (no result: NR2F2 inh, TAG inh) | Gli antag conf inactive | SufuKO cytotox 56 | Wnt3a counter inactive
Cc1ccc(/C=N/Nc2cccc(C(=O)O)c2)s1	none (no result: TAG inh)
CCC[C@H](/C=C/C(=O)OC(C)(C)C)Sc1ccc(OC)cc1	none (no result: Jurkat NFkB inh, Gli-Sufu block, H9c2 protect, TAG inh, 697 NFkB inh)
COP(=O)(O)CCOCCC(CC(C)C)NC(=O)OCc1ccccc1 (stereo not drawn)	none (no result: Jurkat NFkB inh, Gli-Sufu block, H9c2 protect, TAG inh, 697 NFkB inh)
Cc1c(CCOC(=O)C23CC4CC(CC(C)(C4)C2)C3)sc[n+]1Cc1ccccc1	none | Gli antag conf 56 | SufuKO cytotox inactive | Wnt3a counter inactive
Cc1cc(NC(=O)CSc2ncnc3ccccc23)no1	none
COc1ccc(N=C2SCC(=O)N2CCc2ccc(OC)c(OC)c2)cc1	none
COc1cccc(C=NNC(=O)C(C)SC(C)C(=O)NN=Cc2cccc(OC)c2)c1 (stereo not drawn)	none (no result: Jurkat NFkB inh, 697 NFkB inh) | Gli antag conf inactive | SufuKO cytotox inactive | Wnt3a counter inactive
CCOc1ccc2nc(NC(=O)CSc3nnnn3C3CCCCC3)sc2c1	Gli-Sufu block 71 (no result: TAG inh) | Gli antag conf inactive | SufuKO cytotox inactive | Wnt3a counter inactive
CC(=O)c1ccc(N2CCN(c3ccc(S(=O)(=O)NCCCN(C)C)cc3[N+](=O)[O-])CC2)cc1	none
COC(=O)CSc1nnc(-c2n[nH]c3c2CCC3)n1N	none (no result: Jurkat NFkB inh, Gli-Sufu block, H9c2 protect, TAG inh, 697 NFkB inh)
CC(=O)c1ccc(NC(=O)NC2CCCCN(Cc3cccc(Cl)c3)C2=O)cc1 (stereo not drawn)	none (no result: Jurkat NFkB inh, Gli-Sufu block, H9c2 protect, TAG inh, 697 NFkB inh)
COC(=O)c1cc(C)nc(Nc2nc(C(N)Cc3ccc(Cl)cc3)cs2)n1 (stereo not drawn)	none (no result: Jurkat NFkB inh, Gli-Sufu block, 697 NFkB inh)
COc1ccc(C(=O)/C=C2\Sc3ccccc3N2C)cc1	none (no result: TAG inh)
COc1ccc(CNC(=O)CSc2ncn[nH]2)cc1	Gli-Sufu block 87 | Gli antag conf inactive | SufuKO cytotox inactive | Wnt3a counter inactive
COc1ccc(C(=O)N2CCN(c3ncnc4c(-c5ccccc5)nsc34)CC2)cc1	none (no result: Jurkat NFkB inh, 697 NFkB inh)
Cc1ccc(C(=O)C2CCN(CC(=O)N3CCCC3)CC2)cc1	none (no result: Jurkat NFkB inh, Gli-Sufu block, H9c2 protect, TAG inh, 697 NFkB inh)
C=CS(=O)(=O)N(Cc1ccccc1)[C@H](CO)CC(C)C	none (no result: Jurkat NFkB inh, 697 NFkB inh)
O=C(c1ccc(OC2CCN(Cc3ccc(F)cc3)CC2)cc1)N1CCCC1	Gli-Sufu block 55 (no result: TAG inh) | Gli antag conf inactive | SufuKO cytotox inactive | Wnt3a counter inactive
O=C(c1ccc(F)cc1)N1CCN(C2CCCCC2)CC1	Gli-Sufu block 58 (no result: TAG inh) | Gli antag conf inactive | SufuKO cytotox inactive | Wnt3a counter inactive
CN(C)S(=O)(=O)c1cccc(C(=O)OCC(=O)Nc2sccc2C#N)c1	Gli-Sufu block 99 (no result: NR2F2 inh) | Gli antag conf inactive | SufuKO cytotox inactive | Wnt3a counter inactive
COc1ccc(OC)c(NC(=O)COC(=O)c2ccc(-n3cnnn3)cc2)c1	Gli-Sufu block 69 | Gli antag conf inactive | SufuKO cytotox inactive | Wnt3a counter inactive
CCOCCCNC(=O)c1cc2sc(Cl)cc2n1CC	Gli-Sufu block 59 (no result: TAG inh) | Gli antag conf inactive | SufuKO cytotox inactive | Wnt3a counter inactive
O=C(N[C@H](Cc1ccccc1)C(=O)N1CCCN(Cc2ccccc2F)CC1)[C@H]1O[C@@H](n2ccc(=O)[nH]c2=O)[C@H](O)[C@@H]1O	none (no result: Jurkat NFkB inh, Gli-Sufu block, H9c2 protect, TAG inh, 697 NFkB inh)
CCCCN1C(=O)/C(=C/C=C2\Oc3ccccc3N2CC)SC1=S	none (no result: Jurkat NFkB inh, 697 NFkB inh)
O=C(c1cccc([N+](=O)[O-])c1)N1CCN(c2cccc(Cl)c2)CC1	none
O=[N+]([O-])c1ccc(S(=O)(=O)N2CCN(c3ccc(N4CCOCC4)nn3)CC2)cc1	none | Gli antag conf inactive | SufuKO cytotox inactive | Wnt3a counter inactive
O=C1CCCN1CN1CCCCC1	Gli-Sufu block 99 | Gli antag conf inactive | SufuKO cytotox inactive | Wnt3a counter inactive
